# Assay outcomes (PubChem BioAssay)
# DRD3 antagonist: antagonists of human D3 dopamine receptor | max response, negative = inhibition, % | D3R cells, DiscoveRx beta-arrestin luminescence, antagonist mode; active compounds read low | 360,000 compounds, 2.5% hits; in the data active = max response below about -50%; inconclusive = no clear call, values can overlap the other calls; note: % is set by controls: 0 for no effect and ±100 for the full control effect
# Target sequence (P35462 whole entry, looked up): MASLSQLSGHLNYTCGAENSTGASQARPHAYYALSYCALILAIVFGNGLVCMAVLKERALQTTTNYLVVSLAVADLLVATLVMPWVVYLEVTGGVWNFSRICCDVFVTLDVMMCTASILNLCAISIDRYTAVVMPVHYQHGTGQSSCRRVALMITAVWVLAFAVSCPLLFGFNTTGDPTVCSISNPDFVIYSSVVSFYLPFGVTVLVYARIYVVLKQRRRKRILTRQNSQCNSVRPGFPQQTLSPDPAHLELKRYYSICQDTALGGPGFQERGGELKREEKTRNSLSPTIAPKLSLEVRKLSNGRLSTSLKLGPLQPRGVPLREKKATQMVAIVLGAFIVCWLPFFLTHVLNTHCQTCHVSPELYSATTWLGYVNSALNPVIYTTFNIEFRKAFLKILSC
#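 Cells expressing the human receptor were seeded at 1500 cells/well, incubated overnight at 37 degrees C in 5% CO2, then exposed to library compounds with dopamine controls for 90 minutes at 37 degrees C before luminescent detection.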
# DRD3 agonist: agonists of human D3 dopamine receptor. max activation, %. 410,000 compounds, 0.58% hits. P35462. D3R DiscoveRx beta-arrestin cells, luminescence, 90 min; in the data active = max activation above about 30%; note: 0% is about no effect
#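 Agonist mode: compounds and dopamine controls were applied to plated cells for 90 min at 37 degrees C after an overnight attachment at 1500 cells/well. Luminescent read-out followed 30 - 60 minutes at room temperature with DiscoveRx detection reagent.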
# KB-3-1 tox: KB-3-1 parental cell cytotoxicity | KB-3-1 viability, CellTiter-Glo ATP luminescence, 72 h | Potency, µM (highest dose often 46.1 µM), most hits filed as cytotoxic | 400,000 compounds, 1.4% hits; note: potency is the fitted concentration of half-maximal effect; % is set by controls: 0 for no effect and ±100 for the full control effect; nearly all actives have a fitted effect of over 60% in size
#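 Viability of parental KB-3-1 cells, measured by CellTiter-Glo luminescence, followed a 72 h incubation at 37 °C with pinned compounds in phenol-red-free DMEM containing 10% FBS.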
# KB-V1 MDR tox: KB-V1 MDR subline cytotoxicity | 400,000 compounds, 3.4% hits | Potency, µM (titrated, usually from 46.1 µM), usual class: cytotoxic | AID 1347076 | KB-V1 MDR cells viability, CellTiter-Glo, 72 h; note: potency is the fitted concentration of half-maximal effect; % is set by controls: 0 for no effect and ±100 for the full control effect; nearly all actives have a fitted effect of over 60% in size
#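 In this primary screen, KB-V1 cells overexpressing P-gp are incubated with library compounds (lowest to highest concentration) for 72 h at 37 degrees C before a luminescent ATP viability read.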
# SW480 rereplic: DNA re-replication induction in SW480 cells; Potency, µM (doses to about 46.1 µM), for inactives: at the highest dose re-replication activation, actives largely listed as activators; SW480 DNA re-replication, Hoechst DNA content imaging, 48 h; 340,000 compounds, 1.8% hits; note: potency is the fitted concentration of half-maximal effect; % of control where 0% means no effect; nearly all actives have a fitted effect of over 55% in size
#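 Compounds, transferred as 23 nL by pin tool, were incubated with cells for 48 hr; DNA content per nucleus was then quantified by Hoechst staining and fluorescence plate imaging.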
# MCF10A rerep: inducers of DNA re-replication in MCF 10A breast cells. MCF 10A DNA re-replication, Hoechst nuclear intensity, 48 h. Potency, µM (highest dose often 46.1 µM), inactives show at the highest dose activity, positive = re-replication, most hits filed as activators. 350,000 compounds, 2.9% hits. AID 624296; note: potency is the fitted concentration of half-maximal effect; % of control where 0% means no effect; nearly all actives have a fitted effect of over 50% in size
# * hit, by the source's call; i = inactive; u = inconclusive; x = no result given. Sampled rows, rich in hits. Any-hit rate of the full collection: about 8.9%. Unless noted, calls come from the whole dose curve; as a rule, active = well fitted curve in the direction sought with a large enough effect; inconclusive = small, poorly fitted or top-dose-only effect, or another doubt; inactive = no such curve, though single readings can be large; an effect the other way counts as inactive or inconclusive.
SMILES,DRD3 antagonist,DRD3 agonist,KB-3-1 tox,KB-V1 MDR tox,SW480 rereplic,MCF10A rerep
COc1ccc(Br)cc1S(=O)(=O)NCc1ccccn1,5.5,4.0,i,i,1.9%,u
Cc1cccc(N2CCN(C(=O)c3ccncc3)CC2)c1C,15.7,46.4*,10.3µM*,5.8µM*,11.6µM*,u
CC1(C)Cc2c(C#N)c(N3CCN(C(=O)c4ccco4)CC3)nc(Cc3ccccc3)c2CO1,0.1,30.3*,u,u,u,u
Cc1noc(C)c1NC(=O)N(C)C[C@H]1Oc2c(NC(=O)C3CC3)cccc2C(=O)N([C@H](C)CO)C[C@@H]1C,24.9,2.3,i,i,-4.2%,-11.9%
CCOCCc1nn2c(=O)cc(COC(=O)c3ccccc3NC(=O)c3ccccc3F)nc2s1,x,0.2,i,i,x,x
CCC(C)NC(=O)c1ccc2c(c1)N(Cc1ccccc1)C(=O)c1ccccc1S2(=O)=O (stereo unspecified),x,2.4,x,x,x,x
O=C1NC(=O)C2(CCCC2c2ccccc2)N1 (stereo unspecified),-17.7,-2.2,i,i,-0.9%,-0.6%
CCOC(=O)C1=C(CN2CCN(c3ccc(Cl)cc3)CC2)NC(=O)NC1c1ccc(F)cc1 (stereo unspecified),x,3.9,u,u,x,x
COC(=O)c1cccc(NC(=O)c2cc3sccc3n2C)c1,-6.0,-1.9,i,9.2µM*,-2.1%,-7.8%
Clc1ccc(N=c2ssnc2Cl)cc1,40.9,0.9,20.6µM*,20.6µM*,u,u
CCOC(=O)c1ccc(CN(Cc2ccc(F)cc2)S(=O)(=O)c2ccc(F)cc2)cc1,x,3.7,x,x,x,x
CC(=Nc1ccccc1)c1sc2ccccc2c1O,-8.5,1.6,i,20.6µM*,12.4%,u
O=C(N/N=C/c1ccc(OC(F)F)cc1OC(F)F)NC1CCCCC1,4.4,8.9,i,u,-26.4%,u
CN(C)c1ccc(CNC(=O)CN2C(=O)C3CCCCN3c3ccc(C(=O)N4CCCC4)cc32)cc1 (stereo unspecified),x,5.7,i,i,x,x
C/C(=N\NC(=O)c1cc(-c2ccncc2)nc2ccccc12)c1ccc(N2CCOCC2)cc1,-8.5,-8.2,i,i,-22.1%,5.8µM*
C=CCn1c(COc2ccc(F)cc2)nnc1SCC(=O)c1c[nH]c2c(CC)cccc12,-9.8,-9.6,i,13µM*,1.3%,6.5%
O=C(N=Nc1c(O)n(Cc2ccccc2)c2ccccc12)c1cc2ccccc2cc1O,u,-6.0,u,u,u,10.3µM*
O=C(NN=Cc1ccc(Cl)cc1Cl)C1CC1,13.7,0.6,i,14.6µM*,-4.7%,5.3%
O=C(COc1cccc(Cl)c1)N1CCC(c2nc3ccccc3o2)CC1,x,5.9,x,x,x,x
COc1ccc(Cn2c(CCC(=O)NCc3ccco3)nc3cccnc32)cc1,-11.6,-0.1,i,20.6µM*,-2.7%,-2.2%
Nc1nonc1-n1nnc(C(=O)N/N=C/c2c(Cl)cccc2Cl)c1CSC1=NCCS1,-52.8*,-2.5,u,i,24.0%,10.1%
CSc1cccc(NC(=O)CN2C(=O)COc3ccc(Cl)cc32)c1,x,-3.9,i,u,x,x
CC1(C)N=C(N)N=C(N)N1c1ccc(Cl)cc1,x,0.0,x,x,x,x
CCOC(=O)N1CCN(C(=O)CSc2nc3c([nH]c4ccccc43)c(=O)n2CC)CC1,27.3,45.9*,x,x,9.7%,14.7%
CCN(CC)c1ccc(Nc2nc(N3CCOCC3)c3ccccc3n2)cc1,20.9,-20.8,8.2µM*,2.59µM*,u,u
SMILES,DRD3 antagonist,DRD3 agonist,KB-3-1 tox,KB-V1 MDR tox,SW480 rereplic,MCF10A rerep
CC(/C=N/N1CCN(c2ccccn2)CC1)=C\c1ccccc1,5.6,14.5,i,20.6µM*,0.9%,13.0%
CCOC(=O)c1c(C)n(C)c2ccc(OC)c(NC(=O)CCN3CCSCC3)c12,-12.3,-21.3,i,13µM*,2.1%,13.2%
CC(C)NC(=O)c1ccccc1-c1ccccc1,26.9,-0.9,i,i,-19.6%,0.0%
c1ccc(-c2nc3ccccc3o2)nc1,2.3,2.6,i,i,-2.7%,4.0%
Cc1ccc(C)c(NC(=O)CN2C(=O)C3(SCC(=O)N3c3ccc(C)c(C)c3)c3ccccc32)c1 (stereo unspecified),x,-7.7,u,i,x,x
CC[n+]1c(/C=C(\C)Nc2ccccc2)sc2ccccc21,-8.9,-13.5,u,20.6µM*,-7.2%,12.1%
CCc1ccc2oc(C(=O)NCc3ccncc3)c(C)c2c1,30.3,0.4,u,11.6µM*,-12.2%,4.5%
COc1ccccc1CNC(=O)CCCN1C(=O)CSc2c1c(C)nn2-c1ccccc1,x,-5.9,i,i,x,x
CCOC(=O)C1=C(C)NC(=O)CC1c1cc2c(cc1Br)OCO2 (stereo unspecified),-51.1*,4.0,u,i,-4.5%,-0.7%
Cn1c(SCC(=O)NCCC2=CCCCC2)nnc1C(F)(F)F,-70.0*,-5.0,i,i,x,x
O=C(Cc1cccs1)NCCS(=O)(=O)N1CCN(c2ccccc2)CC1,-9.5,4.1,i,i,x,x
O=C(NCCCN1CCN(c2ccccc2F)CC1)c1ccc2nc(Cc3ccccc3)oc2c1,x,1.0,x,x,x,x
COc1ccc(C(=O)CCNc2ccc3c(c2)OCCO3)cc1,0.2,0.8,i,i,u,23.1µM*
COc1ccc(-c2nc3sc(CCNS(=O)(=O)c4c(C)cc(C)cc4C)c(C)n3n2)cc1,x,3.3,x,x,x,x
CC(NC(=O)C12CC3CC(CC(C3)C1)C2)c1ccc2c(c1)OCCO2 (stereo unspecified),32.8,31.8*,i,i,3.3%,1.3%
CC(C)Cn1c(N)c(C(=O)COC(=O)c2cc(C(F)(F)F)nc3c(C(F)(F)F)cccc23)c(=O)n(C)c1=O,x,x,x,x,-8.1%,4.9%
COc1ccc2c(C)cc(SCC(=O)Nc3ncc(Cl)cc3Cl)nc2c1,0.0,4.4,i,18.4µM*,-1.2%,22.2%
Cc1cccc2c(=O)cc(C)n(CC(=O)N3CCOCC3)c12,10.0,0.9,i,i,-0.9%,1.7%
Cc1cc(C)nc(NC(=O)/C=C/c2cccs2)c1,-7.8,-7.0,i,i,1.4%,-4.6%
O=S(=O)(NCc1ccccc1)c1ccc(Cl)cc1,0.9,-0.3,i,i,-0.8%,5.4%
